# esBAF inh = Bmi1 luciferase reporter increase in mESCs, primary screen, esBAF inhibitor project, mouse ES cells, Bmi1 luciferase knock-in, single point; AID 602393, 2012; hit rate 2% among 350,000; 24 h; 100% = twice the neutral-well signal; reporter increase, % at 12.5 µM; in the data active means activation above about 40%; inconclusive means no clear call, values can overlap the other calls;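 further: 0% = median of the plate's neutral control wells and 100% = double that signal; a rise in the Bmi1 reporter signal indicates esBAF inhibition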
# HSF1 inhib = HSF1 inhibitors in luciferase reporter cells, primary screen, cell-based, NIH3T3, luminescence | NIH3T3-HGL HSE-luciferase, MG132-induced, luminescence 8 h; active compounds read low | activity change, negative = inhibition, % at 7.5 µM (by protocol) | hit rate 0.77% among 300,000 | AID 2098, 2009;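 active means more than half of replicate wells show activity change below -50%, luminescence cut by over half; inconclusive means some wells, but at most half, below -50%; inactive means no replicate well below -50%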;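 further: luciferase reports HSF-1 transcriptional activity via heat shock element; 0% = median of DMSO wells and -100% = zero luminescence signal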
# HSF1 activator = HSF-1 activators, primary screen, NIH3T3-HGL cells, MG132 stress, luminescence, single point | activation, % at 9 µM | hit rate 1.7% among 300,000 | NIH3T3-HGL HSF-1 luciferase reporter, 8 h; 100% = twice DMSO control signal;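 active means mean replicate activation of at least 50% with a set share of replicates each reaching 50%; inconclusive means only one of those two conditions met; inactive means mean below 50% and too few replicates reaching it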;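 further: 0% = median of the neutral control wells and 100% = twice that signal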
# MITF act = activators of MITF-driven TRPM1 promoter reporter, primary screen, cell-based, SK-MEL-5, luciferase, single point; activation, % at 12.5 µM; hit rate 0.75% among 300,000; SK-MEL-5 TRPM1-promoter luciferase, 24 h; % of positive control, neutral wells = 0;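 active means mean activation of at least 80% with every replicate also reaching 80%; inconclusive means mean reaches 80% but some replicate falls short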;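 further: 0% = neutral control wells and 100% = parthenolide positive control wells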
# Wnt bcat act = Wnt/beta-catenin pathway activators, primary screen, cell-based, plate reader, single point | hit rate 1.2% among 300,000 | activation, % at 9.35 µM | Wnt/beta-catenin reporter cell assay, activator | AID 743398, 2014; in the data active means activation above about 30%, passing the limit was not always enough; inconclusive means no clear call, values can overlap the other calls;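 further: 0% = neutral control wells and 100% = positive control wells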
# * = called active by the depositor; ? = inconclusive; . = not tested or not shown; ! = a repeat was not active. Shown are actives, neighbours in structure and some others; about 3.8% of the full set was active somewhere.
SMILES,esBAF inh,HSF1 inhib,HSF1 activator,MITF act,Wnt bcat act
COc1cc(/C=C/C(=O)c2ccc3c(c2)OCCO3)cc(OC)c1OC,2,147,190*,.,-6
COc1ccc(C=C(C#N)c2ccc(OC)cc2)cc1,55*,.,.,43,13
Cn1cccc1C(=O)OCC(=O)Nc1ccc2c(c1)OCCO2,.,.,.,4,49*
O=C(O)CSCC(=O)Nc1ccc(C2CCCCC2)cc1,.,-78*,-79,-74,.
CCCc1cn(CC[C@@H]2CC[C@H](NC(=O)C3CCCC3)[C@H](CO)O2)nn1,5,.,.,.,.
O=[N+]([O-])c1cccc(-c2nnc(-c3ccc4c(c3)OCO4)o2)c1,.,6,-7,22,-2
C[C@@H]1CN([C@@H](C)CO)C(=O)c2cc(NC(=O)Cc3ccccc3)ccc2O[C@@H](C)CCCCO[C@@H]1CN(C)S(=O)(=O)c1ccc(Cl)cc1,-2,.,.,.,.
Clc1ccc(-c2nnc3sc(-c4ccc(Br)o4)nn23)c(Cl)c1,1,-4,7,0,0
C[C@H](CO)N1C[C@H](C)[C@@H](CN(C)C(=O)NC2CCCCC2)Oc2ccc(NC(=O)CCCN(C)C)cc2C1=O,-1,.,.,.,.
C[C@H]1CCCCO[C@H](CN(C)C(=O)CCCN(C)C)[C@@H](C)CN([C@@H](C)CO)C(=O)c2cc(NC(=O)C3CCCCC3)ccc2O1,-2,.,.,.,.
O=C(C[C@@H]1CC[C@@H](NC(=O)CC2CC2)[C@H](CO)O1)NCc1ccc(Cl)cc1,-12,.,.,.,.
O=C(CCS(=O)(=O)c1ccccc1)Nc1ccc(-c2nc3ccccc3s2)cc1,-43,14,58*,23,-6
Cc1ccc(NC(=S)NC(=O)c2ccc(Br)o2)c(C)c1,.,13,41,88*,9
CCOC(=O)c1c(C)[nH]c(C2=NNC(=Nc3cccc(Cl)c3)SC2)c1C,.,-75*,-75,.,.
O=C(c1ccccc1)n1ccc(-c2cnc(-c3ccccc3)s2)n1,.,17,36,43,.
O=C(CN(CCc1ccccc1)S(=O)(=O)c1ccc(Cl)cc1)N/N=C/c1ccc2c(c1)OCO2,.,-1,4,-4,34*
O=C(NC1=NCCS1)C1COc2ccccc2O1 (stereo not given),.,-51*,-59,-79,.
COc1cc(/C=C/C(=O)N2CCN(C(=O)/C=C/c3cc(OC)c(OC)c(OC)c3)CC2)cc(OC)c1OC,-10,13,32,-16,.
CC(=O)Nc1ccc2nc(NC(=O)c3ccco3)sc2c1,10,43,?,19,16
COc1cc(/C=C(\C#N)C(N)=O)ccc1OS(=O)(=O)c1ccc(C)cc1,-5,.,.,-5,-2
C#Cc1ccc2c(c1)COc1c3ccccc3nn1-2,10,34,61*,18,27
CCC(=O)Nc1cccc(NC(=S)NC(=O)c2ccccc2Cl)c1,.,13,6,41,.
C[C@@H]1CN([C@H](C)CO)C(=O)c2ccccc2-c2ccccc2CO[C@H]1CN(C)C(=O)CCN(C)C,-2,.,.,.,.
CCCN(C)C[C@H]1OCCCC[C@H](C)Oc2ccc(NS(=O)(=O)c3ccc(F)cc3)cc2C(=O)N([C@@H](C)CO)C[C@H]1C,-1,.,.,.,.
Cc1noc(C)c1S(=O)(=O)N(C)C[C@H]1OCCCC[C@@H](C)Oc2ccc(NC(=O)CCCN(C)C)cc2C(=O)N([C@@H](C)CO)C[C@H]1C,-1,.,.,.,.
SMILES,esBAF inh,HSF1 inhib,HSF1 activator,MITF act,Wnt bcat act
CN(C)S(=O)(=O)c1ccc(C(=O)OCCCN=C2NS(=O)(=O)c3ccccc32)cc1,3,-67*,-73,3,-2
CC(C)c1nnc(NC(=O)c2nc(S(=O)(=O)Cc3ccc(F)cc3)ncc2Cl)s1,-11,-84*,-87,-73,3
CCC(=O)NC(c1ccc(OC)cc1)c1cc(Cl)c2cccnc2c1O (stereo not given),.,-64*,-68,-44,-5
CCCNC(=O)Nc1ccc2c(c1)C(=O)N(C)[C@@H]1CC[C@@H](CC(=O)NC)O[C@@H]1CO2,0,.,.,.,.
Cc1cccc(OCCNc2ncccc2[N+](=O)[O-])c1,74*,.,.,.,3
COc1ccncc1-c1ccc(C2=CC(=O)CC(C)(C)C2=O)cc1,65*,.,.,.,1
CCNC(=O)C[C@H]1CC[C@@H]2[C@H](COc3ccc(NC(=O)Nc4ccc(C)cc4)cc3C(=O)N2C)O1,2,.,.,.,.
CCc1ccc(N(C(=O)c2ccco2)C(C(=O)NC2CCCC2)c2ccncc2)cc1 (stereo not given),42*,13,29,17,8
COCC(=O)Nc1ccc2c(c1)C(=O)N(C)C[C@@H](OC)[C@H](C)CN[C@H](C)CO2,4,.,.,.,.
c1ccc(CCc2nc3ccccc3[nH]2)cc1,20,11,33,69,42*
CSc1ccc(N2C(=O)NC3(CCCCC3)C2=O)cc1,62*,12,18,35,18
CC(=O)NCCC1CCCCN1C(=O)c1cc(COc2cc(C)ccc2C)on1 (stereo not given),66*,19,41,?,22
Cc1cc(OCC(=O)N(Cc2ccco2)C2CCS(=O)(=O)C2)cc(C)c1Cl (stereo not given),.,11,57*,.,0
COc1ccc(NC(=O)C2Cc3ccccc3O/C2=N\O)cc1 (stereo not given),31,7,-12,86*,10
CN(C)CCCNC(=O)C[C@H]1CC[C@@H]2[C@@H](COc3ccc(NC(=O)NC4CCCC4)cc3C(=O)N2C)O1,-5,.,.,.,.
CC1(C)CC(=O)C(N=Nc2ccc(Cl)cc2)=C(O)C1,.,11,6,13,-5
CCOC(=O)c1ccc(Nc2ccc(C(C)=O)cc2)cc1,76*,.,.,.,13
COc1ccc(S(=O)(=O)Nc2ccc3c(c2)CC(=O)N([C@@H](C)CO)C[C@@H](C)[C@@H](CN(C)C(=O)Nc2cccc4ccccc24)O3)cc1,5,.,.,.,.
CCOc1cc(/C=C2/NC(=O)N(Cc3ccccc3F)C2=O)ccc1O,9,59,86*,-10,-8
COc1cccc(S(=O)(=O)N(C)C[C@@H]2Oc3cc(C#CCN(C)C)ccc3S(=O)(=O)N([C@H](C)CO)C[C@H]2C)c1,4,.,.,.,.
C/C=C/c1cnc2c(c1)C(=O)N([C@@H](C)CO)C[C@H](C)[C@H](CN(C)C(=O)C1CC1)O2,-5,.,.,.,.
COc1cccc(C(C)(O)c2nc(-c3ccc4ccccc4c3)cs2)c1 (stereo not given),16,.,.,.,8
CCOC(=O)C1=NOC2C3CC(C12)C1C(=O)N(CCc2ccc(OC)c(OC)c2)C(=O)C31 (stereo not given),4,-71*,-79,10,0
Cc1nc(C)c(-c2csc(Nc3ccc(Cl)cn3)n2)s1,60*,.,.,.,0
S=c1[nH]c(-c2ccc(Br)cc2)cn1CCc1ccccc1,.,26,62*,8,-2
C[C@H]1CN([C@@H](C)CO)S(=O)(=O)c2ccc(Br)cc2O[C@H]1CN(C)S(=O)(=O)c1ccc(F)cc1,-4,.,.,.,.
Nc1ccccc1C(=O)NNC1=C(C(=O)C(F)(F)F)CCC1,.,-52*,-61,.,68*
Cc1ccc(S(=O)(=O)N[C@@H]2CC[C@@H](CC(=O)NCc3ccc(Cl)c(Cl)c3)O[C@H]2CO)cc1,9,.,.,.,.
Cc1ccccc1C(=O)O/N=C(\N)Cc1cccs1,53*,20,11,94*,17
COc1ccc(S(=O)(=O)Nc2cccc3c2O[C@H](CN(C)CC2CC2)[C@H](C)CN([C@H](C)CO)C3=O)cc1,-4,.,.,.,.
